Targets with a hit are over-represented here; the source holds about 7,900 in all. About 0.6% of all pairs of compound and target were hits. Unmarked numbers belong to inactive results.
Columns and labels:
Assay in all cases: log2 fold change, soluble protein after heating vs DMSO (PISA); higher = thermal stabilisation; K562 cells, 10 uM, 30 min; active = over 0.2 and 3.5 SD of the protein, either way, in both replicates (recomputed)
erlotinib = compound: C#Cc1cccc(Nc2ncnc3cc(OCCOC)c(OCCOC)cc23)c1 [erlotinib]
Method in brief: (§1)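 Soluble protein was quantified by TMTpro 16plex LC-MS/MS after channel sums were equalised. It was obtained as the supernatant after 21,000xg for 90 min from pooled aliquots of K562 cells (2×10^6 cells/mL, 10 μM compound, 30 min) heated for 3 min across 48°C-58°C and extracted in PBS with 0.5% NP-40 at 4°C. Thermal stability values are relative to control samples and come from duplicates. They are given as log2 fold changes.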

[1] = compound: C/C(=N\NC(=O)C1=CC(=CC=C1)S(=O)(=O)N2CCOCC2)/C3=C(C=CC(=C3)Cl)O
Method in brief: as §1

[2] = compound: C1=CC(=C(C=C1Cl)C2=NC3=NC=CN=C3C(=N2)NC4=CC=NC=C4)F
Method in brief: as §1

[3] = compound: C1=CC(=CC=C1C2=NC3=C(N2)C=C(C=C3)C(=O)N)OC4=CC=C(C=C4)Cl
Method in brief: as §1

[4] = compound: C1=CC2=C(C=CC(=C2)/C=C\3/C(=O)NC(=NCC4=CC=CS4)S3)N=C1
Method in brief: as §1

[5] = compound: C1=CC2=NC=CN=C2C=C1/C=C/3\C(=O)NC(=O)S3
Method in brief: as §1

[6] = compound: C1=CC=C(C=C1)C2=NC(=C(N2)C3=CC=NC=C3)C4=CC(=C(C=C4)Cl)O
Method in brief: as §1

[7] = compound: C1=CC=C2C(=C1)C3=NNC4=CC=CC(=C43)C2=O
Method in brief: as §1

[8] = compound: C1CCN(C1)C(=O)NC2=CC=CC(=C2)NC3=NC=C(C(=N3)NCCC4=CN=CN4)Br
Method in brief: as §1

[9] = compound: C1CN(CCC1(CC2=CC=C(C=C2)Cl)N)C3=NC=NC4=C3C=CN4
Method in brief: as §1

Sequence of UniProt Q9H3F6 (Q9H3F6 whole entry, looked up): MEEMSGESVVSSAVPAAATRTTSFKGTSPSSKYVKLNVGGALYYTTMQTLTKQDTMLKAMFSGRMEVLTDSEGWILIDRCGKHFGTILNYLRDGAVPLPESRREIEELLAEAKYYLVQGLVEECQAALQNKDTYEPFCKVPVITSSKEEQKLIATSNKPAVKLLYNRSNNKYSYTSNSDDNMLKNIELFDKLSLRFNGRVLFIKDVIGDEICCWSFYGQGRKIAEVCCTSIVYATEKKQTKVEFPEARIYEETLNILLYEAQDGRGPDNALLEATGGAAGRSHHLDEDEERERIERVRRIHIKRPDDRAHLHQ
Sequence of UniProt Q9NUN5 (Q9NUN5 whole entry, looked up): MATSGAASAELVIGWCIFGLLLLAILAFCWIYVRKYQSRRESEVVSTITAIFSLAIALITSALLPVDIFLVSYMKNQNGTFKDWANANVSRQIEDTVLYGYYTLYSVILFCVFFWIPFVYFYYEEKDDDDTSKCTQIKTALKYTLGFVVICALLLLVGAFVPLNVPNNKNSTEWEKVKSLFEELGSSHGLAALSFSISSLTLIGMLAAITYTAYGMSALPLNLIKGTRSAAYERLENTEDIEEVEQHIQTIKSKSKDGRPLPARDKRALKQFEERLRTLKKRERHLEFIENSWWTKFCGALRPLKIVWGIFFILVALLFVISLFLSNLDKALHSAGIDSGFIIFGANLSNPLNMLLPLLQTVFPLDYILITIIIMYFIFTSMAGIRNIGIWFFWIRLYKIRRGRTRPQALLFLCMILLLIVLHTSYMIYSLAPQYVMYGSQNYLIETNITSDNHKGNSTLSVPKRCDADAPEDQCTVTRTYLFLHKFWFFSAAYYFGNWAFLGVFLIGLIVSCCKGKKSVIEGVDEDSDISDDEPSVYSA
Sequence of UniProt Q13418 (Q13418 whole entry, looked up): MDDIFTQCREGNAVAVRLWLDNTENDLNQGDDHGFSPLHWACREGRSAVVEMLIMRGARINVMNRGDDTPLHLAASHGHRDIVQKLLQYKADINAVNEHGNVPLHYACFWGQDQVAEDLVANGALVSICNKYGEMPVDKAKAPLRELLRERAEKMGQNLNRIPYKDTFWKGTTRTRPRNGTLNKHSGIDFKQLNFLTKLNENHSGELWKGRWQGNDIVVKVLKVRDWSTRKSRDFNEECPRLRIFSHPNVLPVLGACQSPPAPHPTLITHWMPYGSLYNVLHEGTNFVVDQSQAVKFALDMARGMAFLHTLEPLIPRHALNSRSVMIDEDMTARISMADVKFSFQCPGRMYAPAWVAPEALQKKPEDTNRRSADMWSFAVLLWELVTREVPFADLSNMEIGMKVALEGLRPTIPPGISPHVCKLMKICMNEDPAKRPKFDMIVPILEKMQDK
Sequence of UniProt O60333 (O60333 whole entry, looked up): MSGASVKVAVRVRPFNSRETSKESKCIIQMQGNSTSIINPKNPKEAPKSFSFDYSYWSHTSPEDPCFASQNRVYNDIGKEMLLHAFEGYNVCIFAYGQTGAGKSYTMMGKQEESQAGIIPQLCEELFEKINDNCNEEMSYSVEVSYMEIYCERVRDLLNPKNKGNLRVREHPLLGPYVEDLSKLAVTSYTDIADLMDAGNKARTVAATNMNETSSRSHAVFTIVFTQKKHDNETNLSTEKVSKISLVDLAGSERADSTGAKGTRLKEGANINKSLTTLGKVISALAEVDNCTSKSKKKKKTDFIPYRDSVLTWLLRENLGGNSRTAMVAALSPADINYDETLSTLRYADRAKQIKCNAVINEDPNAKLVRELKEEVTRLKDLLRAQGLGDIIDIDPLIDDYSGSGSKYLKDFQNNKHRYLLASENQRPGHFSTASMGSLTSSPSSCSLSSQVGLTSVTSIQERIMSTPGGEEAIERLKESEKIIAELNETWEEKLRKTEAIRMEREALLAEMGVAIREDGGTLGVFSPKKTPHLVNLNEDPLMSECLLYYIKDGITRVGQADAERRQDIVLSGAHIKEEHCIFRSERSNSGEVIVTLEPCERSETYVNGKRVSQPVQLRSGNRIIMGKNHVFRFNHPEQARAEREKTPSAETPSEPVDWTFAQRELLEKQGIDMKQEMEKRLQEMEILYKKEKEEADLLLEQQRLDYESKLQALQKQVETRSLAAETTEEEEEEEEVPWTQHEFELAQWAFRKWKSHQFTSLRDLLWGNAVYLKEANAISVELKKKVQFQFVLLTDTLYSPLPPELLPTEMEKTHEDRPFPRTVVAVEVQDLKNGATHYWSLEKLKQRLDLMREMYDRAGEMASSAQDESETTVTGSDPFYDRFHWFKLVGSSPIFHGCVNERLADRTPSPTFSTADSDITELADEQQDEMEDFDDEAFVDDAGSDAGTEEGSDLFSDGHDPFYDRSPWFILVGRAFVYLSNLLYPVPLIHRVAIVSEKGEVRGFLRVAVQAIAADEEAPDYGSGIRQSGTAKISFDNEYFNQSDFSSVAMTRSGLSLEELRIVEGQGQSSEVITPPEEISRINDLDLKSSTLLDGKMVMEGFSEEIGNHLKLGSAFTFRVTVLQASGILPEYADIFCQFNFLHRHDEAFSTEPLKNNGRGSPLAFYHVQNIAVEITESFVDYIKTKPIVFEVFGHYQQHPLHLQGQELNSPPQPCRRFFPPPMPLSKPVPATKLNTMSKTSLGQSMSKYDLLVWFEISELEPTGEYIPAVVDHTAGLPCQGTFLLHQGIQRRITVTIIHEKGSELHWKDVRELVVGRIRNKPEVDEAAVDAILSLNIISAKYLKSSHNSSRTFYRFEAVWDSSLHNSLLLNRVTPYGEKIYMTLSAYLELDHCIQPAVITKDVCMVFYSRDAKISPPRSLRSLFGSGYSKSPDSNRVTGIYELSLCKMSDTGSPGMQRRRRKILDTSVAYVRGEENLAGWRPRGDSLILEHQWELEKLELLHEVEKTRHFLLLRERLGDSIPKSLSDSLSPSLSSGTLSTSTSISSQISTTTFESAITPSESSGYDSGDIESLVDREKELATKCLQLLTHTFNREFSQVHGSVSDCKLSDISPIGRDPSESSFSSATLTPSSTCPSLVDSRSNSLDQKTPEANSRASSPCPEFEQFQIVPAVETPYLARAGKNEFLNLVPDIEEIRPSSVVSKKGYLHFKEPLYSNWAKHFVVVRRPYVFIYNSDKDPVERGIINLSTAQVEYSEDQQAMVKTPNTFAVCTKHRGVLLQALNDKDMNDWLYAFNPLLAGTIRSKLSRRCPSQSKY
Sequence of UniProt Q9BU23 (Q9BU23 whole entry, looked up): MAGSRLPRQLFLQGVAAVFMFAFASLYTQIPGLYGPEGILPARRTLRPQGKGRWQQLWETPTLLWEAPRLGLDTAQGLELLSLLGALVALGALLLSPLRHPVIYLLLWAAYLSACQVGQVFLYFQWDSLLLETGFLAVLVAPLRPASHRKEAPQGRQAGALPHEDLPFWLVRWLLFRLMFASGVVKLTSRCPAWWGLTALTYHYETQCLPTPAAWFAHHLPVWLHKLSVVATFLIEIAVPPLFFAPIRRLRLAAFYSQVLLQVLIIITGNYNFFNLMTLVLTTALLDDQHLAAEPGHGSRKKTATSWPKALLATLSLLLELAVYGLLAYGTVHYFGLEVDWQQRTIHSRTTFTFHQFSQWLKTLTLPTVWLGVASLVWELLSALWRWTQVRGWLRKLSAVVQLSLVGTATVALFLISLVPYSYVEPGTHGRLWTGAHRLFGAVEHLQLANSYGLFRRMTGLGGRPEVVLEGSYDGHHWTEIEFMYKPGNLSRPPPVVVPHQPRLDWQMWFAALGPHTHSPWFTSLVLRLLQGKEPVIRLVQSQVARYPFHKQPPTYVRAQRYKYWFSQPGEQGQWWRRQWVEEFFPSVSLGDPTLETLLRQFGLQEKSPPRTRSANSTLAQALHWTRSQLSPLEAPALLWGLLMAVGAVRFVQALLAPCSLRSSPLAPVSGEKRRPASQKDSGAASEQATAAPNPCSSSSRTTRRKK
Sequence of UniProt Q92551 (Q92551 whole entry, looked up): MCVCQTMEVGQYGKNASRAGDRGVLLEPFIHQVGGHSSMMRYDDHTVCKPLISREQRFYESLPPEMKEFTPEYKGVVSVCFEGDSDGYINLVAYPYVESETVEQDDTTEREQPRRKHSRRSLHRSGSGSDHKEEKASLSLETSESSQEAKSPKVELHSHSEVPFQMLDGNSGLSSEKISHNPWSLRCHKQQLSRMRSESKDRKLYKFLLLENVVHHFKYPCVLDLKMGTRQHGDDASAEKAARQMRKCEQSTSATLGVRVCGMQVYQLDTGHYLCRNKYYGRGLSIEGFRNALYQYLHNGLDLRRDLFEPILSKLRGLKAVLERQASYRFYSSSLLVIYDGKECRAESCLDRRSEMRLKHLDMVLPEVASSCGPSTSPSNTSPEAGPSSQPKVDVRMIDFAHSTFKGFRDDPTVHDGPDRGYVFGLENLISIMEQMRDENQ
Sequence of UniProt Q8IWB1 (Q8IWB1 whole entry, looked up): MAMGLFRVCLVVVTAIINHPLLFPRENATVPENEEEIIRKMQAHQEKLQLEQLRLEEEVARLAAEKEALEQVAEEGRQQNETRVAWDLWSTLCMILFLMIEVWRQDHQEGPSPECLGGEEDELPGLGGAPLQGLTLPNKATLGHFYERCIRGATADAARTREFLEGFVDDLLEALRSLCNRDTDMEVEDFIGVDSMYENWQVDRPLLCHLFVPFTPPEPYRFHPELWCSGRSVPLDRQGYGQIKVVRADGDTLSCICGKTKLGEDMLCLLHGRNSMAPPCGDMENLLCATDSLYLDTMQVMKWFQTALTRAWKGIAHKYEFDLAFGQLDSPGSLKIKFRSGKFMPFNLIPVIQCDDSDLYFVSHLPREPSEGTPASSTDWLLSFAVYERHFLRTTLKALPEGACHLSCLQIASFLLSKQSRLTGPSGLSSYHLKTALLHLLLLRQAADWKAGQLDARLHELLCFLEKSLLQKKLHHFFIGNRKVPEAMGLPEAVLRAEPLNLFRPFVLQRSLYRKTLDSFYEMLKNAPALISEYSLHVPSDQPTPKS

| Target | log2 fold change (erlotinib) | log2 fold change [1] | log2 fold change [2] | log2 fold change [3] | log2 fold change [4] | log2 fold change [5] | log2 fold change [6] | log2 fold change [7] | log2 fold change [8] | log2 fold change [9] |
| --- | --- | --- | --- | --- | --- | --- | --- | --- | --- | --- |
| KIF1B isoform 4 (UniProt O60333) | 0.031 | 0.095 | 0.042 | -0.059 | 0.002 | 0.018 | -0.092 | 0.078 | -0.02 | -0.091 |
| LRBA, A0A494BZW2 | 0.111 | 0.022 | 0.283 | 0.124 | -0.055 | 0.061 | -0.105 | -0.013 | 0.097 | 0.189 |
| LMBRD1 (UniProt Q9NUN5) | 0.075 | -0.055 | 0.211 | -0.014 | 0.226 | 0.113 | -0.051 | -0.027 | -0.142 | 0.033 |
| MICU1 isoform 3 (UniProt Q9BPX6) | -0.02 | -0.026 | -0.022 | 0.002 | -0.009 | 0.007 | -0.054 | 0.008 | 0.013 | -0.015 |
| KDM5D isoform 3 (UniProt Q9BY66) | -0.036 | -0.142 | 0.067 | -0.147 | 0.121 | -0.034 | -0.005 | 0.026 | 0.035 | 0.022 |
| LAMP2 (UniProt P13473) | 0.035 | 0 | 0.088 | 0.031 | 0.002 | 0.101 | -0.013 | -0.01 | -0.013 | 0.039 |
| MCUR1 (UniProt Q96AQ8) | -0.012 | -0.03 | 0.055 | 0.003 | 0.053 | -0.006 | 0.102 | 0.005 | -0.023 | 0.063 |
| KDM1A isoform 2 (UniProt O60341) | 0.059 | 0.039 | 0.006 | -0.028 | 0.075 | -0.015 | 0.059 | -0.026 | -0.03 | -0.069 |
| KCTD10 (UniProt Q9H3F6) | -0.041 | 0.159 | -0.051 | 0.014 | -0.021 | 0.049 | -0.171 | 0.045 | -0.027 | -0.055 |
| LMF2 (UniProt Q9BU23) | -0.017 | 0.002 | -0.005 | 0.434 (active) | 0.055 | -0.012 | 0.006 | 0.052 | -0.021 | 0.021 |
| LEMD2 (UniProt Q8NC56) | 0.04 | 0.007 | -0.054 | -0.002 | 0.11 | 0.001 | 0.042 | 0.008 | -0.016 | 0.046 |
| INTS5 (UniProt Q6P9B9) | -0.027 | 0.025 | -0.403 (active) | -0.086 | -0.023 | 0.097 | -0.138 | -0.18 | -0.126 | -0.033 |
| ITPRIP (UniProt Q8IWB1) | 0.012 | -0.086 | 0.052 | 0.034 | -0.05 | 0.01 | -0.085 | -0.094 | -0.02 | 0.012 |
| IMMT isoform 2 (UniProt Q16891) | -0.057 | 0.043 | 0.051 | -0.022 | -0.07 | -0.021 | -0.026 | 0.021 | 0.007 | 0.047 |
| MAP4 (UniProt E7EVA0) | 0 | -0.093 | -0.219 | 0.063 | -0.087 | 0.058 | -0.086 | -0.003 | 0.034 | -0.053 |
| KIF3B (UniProt O15066) | -0.015 | 0.016 | -0.015 | -0.108 | -0.02 | 0.004 | -0.029 | 0.077 | -0.101 | -0.039 |
| IPO13 (UniProt O94829) | -0.045 | -0.018 | 0.05 | -0.037 | 0.025 | 0.021 | -0.059 | -0.033 | 0.013 | -0.062 |
| KLC2 (UniProt Q9H0B6) | 0.036 | 0.063 | 0.008 | -0.044 | 0.078 | 0.025 | -0.039 | 0.006 | -0.063 | -0.007 |
| KIF3A (UniProt Q9Y496) | -0.222 | -0.06 | -0.069 | -0.122 | -0.049 | 0.034 | -0.062 | -0.025 | -0.011 | -0.067 |
| MAGI1 (UniProt Q96QZ7) | -0.022 | 0 | -0.083 | 0.049 | -0.008 | 0.018 | -0.015 | -0.016 | 0.012 | -0.047 |
| ILK (UniProt Q13418) | 0 | -0.119 | -0.086 | 0.016 | 0.091 | 0.002 | -0.056 | -0.056 | 0.068 | 0.008 |
| MAPK14 isoform 2 (UniProt Q16539) | 0.313 | -0.051 | 0.936 (active) | -0.136 | 0.01 | -0.013 | 1 (active) | 0.207 | 0.021 | -0.102 |
| MFGE8 (UniProt Q08431) | -0.135 | -0.032 | -0.149 | 0.045 | -0.059 | -0.024 | 0.024 | 0.095 | -0.041 | -0.066 |
| LBR (UniProt Q14739) | 0.009 | 0.122 | 0.043 | -0.016 | 0.029 | 0.034 | 0.059 | -0.002 | 0.037 | 0.21 |
| MAP2K3 isoform 3 (UniProt P46734) | -0.011 | 0.05 | 0.002 | 0.009 | 0.036 | 0.017 | 0.046 | -0.057 | 0.016 | -0.006 |
| KDM3B (UniProt Q7LBC6) | 0.029 | 0.051 | 0.083 | -0.019 | 0 | 0.043 | 0.029 | -0.015 | -0.03 | 0.008 |
| IP6K1 (UniProt Q92551) | -0.054 | 0.017 | -0.24 | 0 | 0.25 | -0.025 | -0.088 | 0.142 | -0.083 | 0.067 |
| KIF21A isoform 4 (UniProt Q7Z4S6) | 0.017 | 0.056 | -0.043 | -0.016 | -0.023 | 0.006 | -0.075 | -0.065 | -0.144 | -0.233 |
| IPO9 (UniProt Q96P70) | -0.021 | 0.073 | 0.01 | -0.061 | 0.023 | 0.096 | -0.035 | -0.024 | -0.02 | 0.052 |
| MAP3K4 isoform 2 (UniProt Q9Y6R4) | -0.027 | 0.019 | 0.036 | -0.023 | 0.039 | -0.017 | -0.023 | -0.031 | 0.034 | 0.07 |

— the supplement of paper PMC10849652
